Results published in ChEMBL document CHEMBL1961873, “Compounds: GSK PKIS; Assays: Nanosyn kinase panel” (2012).

These compounds were tested on Proto-oncogene tyrosine-protein kinase receptor Ret (Homo sapiens), P07949 [Y791F]. Details: at 1 µM.
Chain of Proto-oncogene tyrosine-protein kinase receptor Ret (Homo sapiens), P07949 [Y791F] (P07949 whole entry Y791F): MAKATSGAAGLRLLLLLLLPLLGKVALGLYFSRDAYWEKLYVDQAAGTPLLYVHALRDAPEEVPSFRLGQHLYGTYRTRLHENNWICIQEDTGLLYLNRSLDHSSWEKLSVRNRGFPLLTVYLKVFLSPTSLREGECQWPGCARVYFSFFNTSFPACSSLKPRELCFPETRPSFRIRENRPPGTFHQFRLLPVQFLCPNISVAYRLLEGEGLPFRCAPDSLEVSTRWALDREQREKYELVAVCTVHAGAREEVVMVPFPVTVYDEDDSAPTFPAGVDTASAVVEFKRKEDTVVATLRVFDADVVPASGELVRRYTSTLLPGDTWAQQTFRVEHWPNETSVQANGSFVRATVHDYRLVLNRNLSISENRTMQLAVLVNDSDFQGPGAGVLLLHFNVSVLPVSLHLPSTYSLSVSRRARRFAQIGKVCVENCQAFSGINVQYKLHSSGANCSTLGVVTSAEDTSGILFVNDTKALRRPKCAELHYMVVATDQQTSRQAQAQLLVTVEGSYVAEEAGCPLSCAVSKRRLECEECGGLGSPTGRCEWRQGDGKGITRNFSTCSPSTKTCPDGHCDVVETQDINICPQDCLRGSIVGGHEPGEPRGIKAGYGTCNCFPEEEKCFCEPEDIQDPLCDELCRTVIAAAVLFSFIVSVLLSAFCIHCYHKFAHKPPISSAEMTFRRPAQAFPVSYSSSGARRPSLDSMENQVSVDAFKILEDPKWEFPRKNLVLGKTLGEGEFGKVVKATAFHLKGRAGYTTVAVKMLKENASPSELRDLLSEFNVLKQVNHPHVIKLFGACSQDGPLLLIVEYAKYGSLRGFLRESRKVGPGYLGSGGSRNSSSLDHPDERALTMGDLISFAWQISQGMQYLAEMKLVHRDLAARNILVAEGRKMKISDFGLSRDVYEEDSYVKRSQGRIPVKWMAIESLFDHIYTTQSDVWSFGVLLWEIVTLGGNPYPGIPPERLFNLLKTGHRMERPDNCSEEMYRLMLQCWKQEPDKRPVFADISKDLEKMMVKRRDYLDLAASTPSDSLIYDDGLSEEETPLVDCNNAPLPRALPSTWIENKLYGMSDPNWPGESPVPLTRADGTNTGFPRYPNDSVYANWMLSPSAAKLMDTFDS

Row | Compound | inhibition
1 | COc1cc2ncnc(Nc3ccc(C)c(O)c3)c2cc1OC | 90.1%
2 | Cc1cc(-c2ccccn2)cc(C)c1/C=C/c1cncc(-c2nn[nH]n2)c1 | 9.36%
3 | CC(C)c1ccc2c(c1)NC(=O)/C2=N/Nc1ccc(S(N)(=O)=O)cc1 | 30.7%
4 | CCn1c(-c2nonc2N)nc2ccc(F)cc21 | 11.3%
5 | CN(c1ccc(NC(=O)Nc2ccc(OC(F)(F)F)cc2)cc1)c1ccnc(Nc2cccc(S(N)(=O)=O)c2)n1 | 92.1%
6 | c1ccc(Nc2ncc(-c3ccccc3)o2)cc1 | 11.5%
7 | CCOc1nccc2c1nc(-c1nonc1N)n2CC | 28.7%
8 | COc1cccc(-n2ncc3c(N/N=C/c4ccc(S(C)(=O)=O)cc4)ncnc32)c1 | 26.7%
9 | Cc1ccc2c(-c3ccnc(Nc4cccc(C(F)(F)F)c4)n3)c(-c3ccccc3)nn2n1 | 37.9%
10 | NS(=O)(=O)c1cccc(Nc2cc(-c3ccc(F)cc3)n[nH]2)c1 | 23.6%
11 | CCCN1CCCC(c2ccc(Nc3nc(Nc4cc(F)ccc4C(N)=O)c4cc[nH]c4n3)c(OC)c2)C1 (stereo not drawn) | 23.6%
12 | c1ccc(Cc2nc3ccc(Nc4ncnc5ccccc45)cc3[nH]2)cc1 | 6.8%
13 | CN1CCN(C(=O)c2ccc(NC(=O)Nc3ccc(N(C)c4ccnc(Nc5ccc(CS(C)(=O)=O)cc5)n4)cc3)cc2)CC1 | 82.8%
14 | N#Cc1cccc(Nc2nccc(-c3cnn4ncccc34)n2)c1 | 37.3%
15 | Nc1nccc(-c2c(-c3ccc(F)cc3)ncn2CCCN2CCOCC2)n1 | 24.9%
16 | COc1cc(/C=N/Nc2ncnc3c2cnn3C(C)C)ccc1O | 78.1%
17 | O=C(Nc1ccc(Oc2ccc3[nH]c(NC(=O)c4ccco4)nc3c2)cc1)Nc1cc(C(F)(F)F)ccc1F | 82.3%

Row | Compound | inhibition
18 | Cc1ccc(Nc2ccnc(Nc3cccc(C(N)=O)c3)n2)cc1O | 88.7%
19 | COC(=O)c1cncc(/C=C/c2c(C)cc(O)cc2C)c1 | 15.2%
20 | Cc1cc(O)cc(C)c1/C=C/c1cncc(C(=O)N(C)C)c1 | 11.9%
21 | NC(=O)c1cccc(Nc2nccc(Nc3cccc(F)c3)n2)c1 | 37.9%
22 | COc1cc2ncnc(Nc3ccc4c(cnn4Cc4ccccc4)c3)c2cc1OC | 40%
23 | CCn1c(-c2nonc2N)nc2c(C#CC(C)(C)O)nc(OCCNC)cc21 | 28.9%
24 | Nc1nccc(C#Cc2cncnc2Nc2ccc(OCc3cccc(F)c3)c(Cl)c2)n1 | 10.5%
25 | COC(=O)Nc1nc2cc(Oc3ccc(NC(=O)Nc4cccc(Br)c4)cc3)ccc2[nH]1 | 84.4%
26 | O=C1Nc2ccccc2/C1=C/Nc1ccc2[nH]c(=O)[nH]c2c1 | 67%
27 | NS(=O)(=O)c1ccc(Nc2cc(-c3cccc(O)c3)n[nH]2)cc1 | 26.2%
28 | COc1cc2ncn(-c3cc(OCc4ccccc4S(C)(=O)=O)c(C#N)s3)c2cc1OC | 59.1%
29 | CC(C)c1ccc(Nc2nccc(-c3cnn4ncccc34)n2)cc1 | 13.4%
30 | NS(=O)(=O)c1ccc(N/N=C2\C(=O)Nc3ccc(Cl)cc32)cc1 | 22.3%
31 | FC(F)(F)c1ccc(-c2nn3ncccc3c2-c2ccnc(Nc3ccc4c(c3)OCCO4)n2)cc1 | 43.9%
32 | Nc1ccc(C#Cc2cncnc2Nc2ccc(OCc3cccc(F)c3)c(Cl)c2)cc1 | 4.06%
33 | Cc1ccc(O)cc1Nc1ccnc2ccc(S(C)(=O)=O)cc12 | 89.5%
34 | NS(=O)(=O)c1ccc(NC=C2C(=O)Nc3ccc4ncsc4c32)cc1 | 72.4%

The compounds below were run against Macrophage-stimulating protein receptor (Homo sapiens) (UniProt Q04912). Details: at 0.1 µM.
Chain of Macrophage-stimulating protein receptor (Homo sapiens) (Q04912 25-304 limits assumed): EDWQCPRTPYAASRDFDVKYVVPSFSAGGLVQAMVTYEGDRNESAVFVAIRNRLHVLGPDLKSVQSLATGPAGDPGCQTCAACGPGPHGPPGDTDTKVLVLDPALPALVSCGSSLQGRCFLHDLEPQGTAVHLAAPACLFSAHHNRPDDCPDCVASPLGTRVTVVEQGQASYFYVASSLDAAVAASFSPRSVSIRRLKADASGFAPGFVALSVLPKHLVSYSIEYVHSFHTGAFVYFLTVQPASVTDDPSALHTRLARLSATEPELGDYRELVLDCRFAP
Chain of Macrophage-stimulating protein receptor (Homo sapiens) (Q04912 310-1400 limits assumed): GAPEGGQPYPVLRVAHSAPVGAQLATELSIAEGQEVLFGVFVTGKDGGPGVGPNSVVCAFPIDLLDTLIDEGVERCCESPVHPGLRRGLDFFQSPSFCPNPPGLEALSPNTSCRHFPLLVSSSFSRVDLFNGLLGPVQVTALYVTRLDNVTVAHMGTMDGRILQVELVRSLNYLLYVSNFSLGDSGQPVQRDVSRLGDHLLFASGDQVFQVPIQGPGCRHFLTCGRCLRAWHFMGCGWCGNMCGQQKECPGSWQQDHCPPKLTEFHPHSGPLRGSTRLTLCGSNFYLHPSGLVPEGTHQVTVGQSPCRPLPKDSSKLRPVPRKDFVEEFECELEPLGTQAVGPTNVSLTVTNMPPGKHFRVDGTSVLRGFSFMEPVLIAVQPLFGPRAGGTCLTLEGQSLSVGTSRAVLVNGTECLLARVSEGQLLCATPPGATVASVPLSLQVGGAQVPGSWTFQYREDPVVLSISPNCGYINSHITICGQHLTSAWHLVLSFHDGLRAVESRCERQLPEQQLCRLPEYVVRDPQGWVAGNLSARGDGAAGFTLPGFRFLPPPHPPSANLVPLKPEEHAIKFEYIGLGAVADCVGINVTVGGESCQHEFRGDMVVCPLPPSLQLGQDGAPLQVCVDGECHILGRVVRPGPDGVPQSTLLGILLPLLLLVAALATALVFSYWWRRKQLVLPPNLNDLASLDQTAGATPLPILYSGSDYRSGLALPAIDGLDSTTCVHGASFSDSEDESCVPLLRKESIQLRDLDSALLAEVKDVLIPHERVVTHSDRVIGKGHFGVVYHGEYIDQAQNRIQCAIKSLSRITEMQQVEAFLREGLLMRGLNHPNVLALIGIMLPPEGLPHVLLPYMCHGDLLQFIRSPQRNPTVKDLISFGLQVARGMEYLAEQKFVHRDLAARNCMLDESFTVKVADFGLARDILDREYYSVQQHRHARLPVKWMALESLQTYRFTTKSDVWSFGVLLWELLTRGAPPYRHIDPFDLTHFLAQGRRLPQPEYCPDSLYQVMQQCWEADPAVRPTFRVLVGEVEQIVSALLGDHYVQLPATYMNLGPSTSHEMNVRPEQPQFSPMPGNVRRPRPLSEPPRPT

Row | Compound | inhibition
35 | COc1cc2ncnc(Nc3ccc(C)c(O)c3)c2cc1OC | 1.46%
36 | Cc1cc(-c2ccccn2)cc(C)c1/C=C/c1cncc(-c2nn[nH]n2)c1 | 3.67%
37 | CC(C)c1ccc2c(c1)NC(=O)/C2=N/Nc1ccc(S(N)(=O)=O)cc1 | 1.23%
38 | CCn1c(-c2nonc2N)nc2ccc(F)cc21 | 0.5%
39 | CN(c1ccc(NC(=O)Nc2ccc(OC(F)(F)F)cc2)cc1)c1ccnc(Nc2cccc(S(N)(=O)=O)c2)n1 | 54.3%
40 | c1ccc(Nc2ncc(-c3ccccc3)o2)cc1 | 8.13%
41 | CCOc1nccc2c1nc(-c1nonc1N)n2CC | 10%
42 | COc1cccc(-n2ncc3c(N/N=C/c4ccc(S(C)(=O)=O)cc4)ncnc32)c1 | 29.4%
43 | Cc1ccc2c(-c3ccnc(Nc4cccc(C(F)(F)F)c4)n3)c(-c3ccccc3)nn2n1 | 2.85%
44 | NS(=O)(=O)c1cccc(Nc2cc(-c3ccc(F)cc3)n[nH]2)c1 | -6.54%
45 | CCCN1CCCC(c2ccc(Nc3nc(Nc4cc(F)ccc4C(N)=O)c4cc[nH]c4n3)c(OC)c2)C1 (stereo not drawn) | 0.58%
46 | c1ccc(Cc2nc3ccc(Nc4ncnc5ccccc45)cc3[nH]2)cc1 | 4.08%
47 | CN1CCN(C(=O)c2ccc(NC(=O)Nc3ccc(N(C)c4ccnc(Nc5ccc(CS(C)(=O)=O)cc5)n4)cc3)cc2)CC1 | 18.6%
48 | N#Cc1cccc(Nc2nccc(-c3cnn4ncccc34)n2)c1 | -3.06%
49 | Nc1nccc(-c2c(-c3ccc(F)cc3)ncn2CCCN2CCOCC2)n1 | -1.76%
50 | COc1cc(/C=N/Nc2ncnc3c2cnn3C(C)C)ccc1O | 8.98%
51 | O=C(Nc1ccc(Oc2ccc3[nH]c(NC(=O)c4ccco4)nc3c2)cc1)Nc1cc(C(F)(F)F)ccc1F | -2.7%

Row | Compound | inhibition
52 | Cc1ccc(Nc2ccnc(Nc3cccc(C(N)=O)c3)n2)cc1O | 0.19%
53 | COC(=O)c1cncc(/C=C/c2c(C)cc(O)cc2C)c1 | -3.36%
54 | Cc1cc(O)cc(C)c1/C=C/c1cncc(C(=O)N(C)C)c1 | 4.1%
55 | NC(=O)c1cccc(Nc2nccc(Nc3cccc(F)c3)n2)c1 | -6.8%
56 | COc1cc2ncnc(Nc3ccc4c(cnn4Cc4ccccc4)c3)c2cc1OC | 3.2%
57 | CCn1c(-c2nonc2N)nc2c(C#CC(C)(C)O)nc(OCCNC)cc21 | 6.88%
58 | Nc1nccc(C#Cc2cncnc2Nc2ccc(OCc3cccc(F)c3)c(Cl)c2)n1 | -0.99%
59 | COC(=O)Nc1nc2cc(Oc3ccc(NC(=O)Nc4cccc(Br)c4)cc3)ccc2[nH]1 | 1.47%
60 | O=C1Nc2ccccc2/C1=C/Nc1ccc2[nH]c(=O)[nH]c2c1 | 5.9%
61 | NS(=O)(=O)c1ccc(Nc2cc(-c3cccc(O)c3)n[nH]2)cc1 | 5.75%
62 | COc1cc2ncn(-c3cc(OCc4ccccc4S(C)(=O)=O)c(C#N)s3)c2cc1OC | -3.29%
63 | CC(C)c1ccc(Nc2nccc(-c3cnn4ncccc34)n2)cc1 | 1.98%
64 | NS(=O)(=O)c1ccc(N/N=C2\C(=O)Nc3ccc(Cl)cc32)cc1 | 3.12%
65 | FC(F)(F)c1ccc(-c2nn3ncccc3c2-c2ccnc(Nc3ccc4c(c3)OCCO4)n2)cc1 | 11.8%
66 | Nc1ccc(C#Cc2cncnc2Nc2ccc(OCc3cccc(F)c3)c(Cl)c2)cc1 | 7.87%
67 | Cc1ccc(O)cc1Nc1ccnc2ccc(S(C)(=O)=O)cc12 | 5.15%
68 | NS(=O)(=O)c1ccc(NC=C2C(=O)Nc3ccc4ncsc4c32)cc1 | 10.4%
